Data on 35 compounds can be found in PubChem BioAssay (Tox21).

Molecules are shown by their SMILES. Where “and” joins values, the source holds several entries; their conditions need not be identical. Equal values may be shown once. Calls of active or inactive are those of the source. A call without a number means that no potency is given here. Unless noted, the call rests on the fitted dose curve.

Test system in the first assay: not listed separately
Kind of assay: qHTS assay to identify small molecule antagonists of the thyroid receptor (TR) signaling pathway (AID 743065; active means well fitted inhibition curve with a large enough effect in the repeat runs; inconclusive means weak or mixed curves; inactive means no such curve, though single readings can be large or run the other way; further: nearly all actives have a fitted effect of over 55% in size; further: potency means the concentration at half of the fitted maximal effect). Particulars: GH3.TRE-Luc, T3-stimulated luciferase inhibition, 23.5 h; series mostly up to 70.3 µM. In a few lines: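 Antagonism measured as loss of luciferase signal in GH3 cells stably carrying a TRE-luciferase reporter, co-treated with compound and T3 (1 nM final) for 23.5 h at 37 C. Viability was read in the same well by CellTiter-Fluor.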
For the compound `CNC(=S)NN`, the Potency was 61.1 µM (active).
The same measure, in the same setting: then `O=C(Nc1ccc(Cl)cc1)Nc1ccc(Cl)c(C(F)(F)F)c1`, with 5.31 µM (active); and `O=C1OC(OC(=O)c2cccnc2Nc2cccc(C(F)(F)F)c2)c2ccccc21` (stereo not given), with 29.8 µM (active); and `CCCCCCCC/C=C\CCCCCCCC(=O)NCc1ccc(O)c(OC)c1`, with 6.68 µM (active).
On the same count and under the same terms, the result for `Cc1ccc(N)cc1O` reads “inactive”; that for `Nc1ncnc2c1ncn2[C@@H]1O[C@H](COP(=O)(O)O)[C@@H](O)[C@H]1O`, “inactive”.
Take `C/C=C/C=N/NC(=O)c1ccncc1`: the Potency result is “inactive”.
Still for that read-out and setting: the result for `SCCCCCCCCS` reads “inactive”; that for `CC1=C(/C=C/C(C)=C/C=C/C(C)=C/C(=O)Nc2ccc(O)cc2)C(C)(C)CCC1`, 5.96 µM (active) and 7.89 µM (active).
Same read-out and setting: then `CCCCCCCCCCCCCOP(=O)(O)O`, with “inactive”; and `CCCCCCCCCCCCCC[n+]1ccccc1`, with 2.43 µM (active).
Still for that read-out and setting: the result for `Cc1oc(-c2ccccc2)nc1CCOc1ccc(C[C@H](Nc2ccccc2C(=O)c2ccccc2)C(=O)O)cc1` reads 54.5 µM (active).
Regarding `Cc1nc(Nc2ncc(C(=O)Nc3c(C)cccc3Cl)s2)cc(N2CCN(CCO)CC2)n1`, the Potency is 18.8 µM (active).
The same measure, in the same setting: then `O=C(O)CC(=O)O`, with “inactive”.
On to `c1cc2c3c(c1)ccc1cccc(c13)C2`, for which the Potency result is “inactive”.
Still for that read-out and setting: then `Cc1cc2c(C(C)C)c(O)c(O)c(C=O)c2c(O)c1-c1c(C)cc2c(C(C)C)c(O)c(O)c(C=O)c2c1O`, with 9.44 µM (active); and `Clc1ccc(C(Cn2ccnc2)OCc2c(Cl)cccc2Cl)c(Cl)c1` (stereo not given), with 11.4 µM (active).
The same measure, in the same setting: the result for `Oc1ccc(-c2ccc(O)cc2)cc1` reads “inactive”.

The test system of the next assay is thyroid hormone receptor (rat, GH3 cells). Kind of assay: qHTS assay to identify small molecule agonists of the thyroid receptor (TR) signaling pathway (AID 743066). The note with it: GH3.TRE-Luc cells, TR agonist luciferase, 24 h; series mostly up to 83.9 µM. (In qHTS, concentration-response curves come from the screen itself.)
As to `CC(COC(=O)c1ccccc1)OC(=O)c1ccccc1` (stereo not given), the Potency result is “inactive”.
As for `O=C(Oc1ccccc1)c1cccc(C(=O)Oc2ccccc2)c1`, the Potency result is “inactive”.
Same read-out and setting: the result for `Brc1ccccc1-c1ccccc1` reads “inactive”.
The same measure, in the same setting: then `CNC(=S)NN`, with “inactive”; and `CCCCCCCOC(=O)c1ccc(O)cc1`, with “inactive”.
Regarding `O=C1OC(OC(=O)c2cccnc2Nc2cccc(C(F)(F)F)c2)c2ccccc21` (stereo not given), the Potency entry is “inactive”.
The same measure, in the same setting: the result for `O=Cc1ccc(F)cc1` reads “inactive”.
Still for that read-out and setting: the result for `Cc1ccc(N)cc1O` reads “inactive”; that for `Nc1ncnc2c1ncn2[C@@H]1O[C@H](COP(=O)(O)O)[C@@H](O)[C@H]1O`, “inactive”; that for `C/C=C/C=N/NC(=O)c1ccncc1`, “inactive”.
Still for that read-out and setting: the result for `CCCCC(CC)COC(=O)c1ccc(O)cc1` (stereo not given) reads “inactive”.
Consider `SCCCCCCCCS`, for which the Potency result was “inactive”.
Still for that read-out and setting: then `CC1=C(/C=C/C(C)=C/C=C/C(C)=C/C(=O)Nc2ccc(O)cc2)C(C)(C)CCC1`, with “inactive”; and `CCCCCCCCCCCCCOP(=O)(O)O`, with “inactive”.
Still for that read-out and setting: the result for `CCC(C)(C)c1cc(O)c(C(C)(C)CC)cc1O` reads “inactive”.
The same measure, in the same setting: then `CCCCCCCCCCCCCC[n+]1ccccc1`, with “inactive”; and `Clc1ccccc1CN1CCc2sccc2C1`, with “inactive”.
As to `O=C(O)CC(=O)O`, the Potency result was “inactive”.
On to `CCCCCCCCCCCCCCNCCO`, for which the Potency entry was “inactive”.
On to `O=C1OC(=O)c2cccc3cccc1c23`, for which the Potency entry is “inactive”.
On to `c1cc2c3c(c1)ccc1cccc(c13)C2`, for which the Potency entry is “inactive”.
Still for that read-out and setting: the result for `CCCCCCCCCC(=O)N(C)C` reads “inactive”; that for `NCCCCCCNCCCCCCN`, “inactive”.
The same measure, in the same setting: then `S=C(SSSSSSC(=S)N1CCCCC1)N1CCCCC1`, with “inactive”; and `Oc1ccc(-c2ccc(O)cc2)cc1`, with “inactive”.

In the next assay the target is Estrogen receptor (Homo sapiens) (UniProt P03372). The assay is described as follows: qHTS assay to identify small molecule antagonists of the estrogen receptor alpha (ER-alpha) signaling pathway (AID 743069; active means well fitted curve in the direction sought with a large enough effect in the signal ratio in the repeat runs, not every such curve was filed as active; inconclusive means weak or mixed curves, or effect the other way; inactive means no such curve, though single readings can be large or run the other way; the % refers to the signal ratio; further: potency means the concentration at half of the fitted maximal effect). The note with it: HEK293 ER-alpha-UAS-bla, beta-lactamase ratio, antagonist mode; series mostly up to 69.4 µM. In a few lines: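 ER-alpha-UAS-bla GripTite HEK293 line; 2% charcoal-stripped FBS overnight; plated, 4 hr 37C/5% CO2; cpd in DMSO + 17beta-estradiol, 18 hr 37C; LiveBLAzer B/G FRET substrate 2 hr RT; fluorescence intensity.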
Chain of Estrogen receptor (Homo sapiens) (P03372 whole entry, looked up): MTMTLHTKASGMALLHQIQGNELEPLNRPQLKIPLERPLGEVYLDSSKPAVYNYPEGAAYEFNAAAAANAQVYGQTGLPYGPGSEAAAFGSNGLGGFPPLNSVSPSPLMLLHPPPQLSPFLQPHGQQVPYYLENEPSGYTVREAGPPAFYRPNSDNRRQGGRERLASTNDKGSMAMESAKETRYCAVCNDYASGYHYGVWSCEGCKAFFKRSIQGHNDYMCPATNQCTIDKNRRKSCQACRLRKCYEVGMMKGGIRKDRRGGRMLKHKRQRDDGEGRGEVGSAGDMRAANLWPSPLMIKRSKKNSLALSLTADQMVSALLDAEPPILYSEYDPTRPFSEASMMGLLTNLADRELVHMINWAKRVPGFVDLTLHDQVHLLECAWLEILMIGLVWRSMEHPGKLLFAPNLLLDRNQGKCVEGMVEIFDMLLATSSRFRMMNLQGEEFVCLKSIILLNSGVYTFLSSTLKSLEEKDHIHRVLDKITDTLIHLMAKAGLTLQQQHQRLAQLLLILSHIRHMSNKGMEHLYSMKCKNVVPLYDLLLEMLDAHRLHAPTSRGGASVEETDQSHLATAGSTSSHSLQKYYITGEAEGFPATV
Turning to `CC(COC(=O)c1ccccc1)OC(=O)c1ccccc1` (stereo not given), the Potency entry is “inactive”.
As for `CCCCCCCOC(=O)c1ccc(O)cc1`, the Potency was 54.9 µM [inhibitor] (active).
Still for that read-out and setting: the result for `O=Cc1ccc(F)cc1` reads “inactive”; that for `Cc1ccc(N)cc1O`, “inactive”; that for `CC1=C(/C=C/C(C)=C/C=C/C(C)=C/C(=O)Nc2ccc(O)cc2)C(C)(C)CCC1`, 6.01 µM [inhibitor] (active).
Same read-out and setting: the result for `CCCCCCCCCCCCCCNCCO` reads “inactive”; that for `O=C1OC(=O)c2cccc3cccc1c23`, “inactive”.
On the same count and under the same terms, the result for `Cc1cc2c(C(C)C)c(O)c(O)c(C=O)c2c(O)c1-c1c(C)cc2c(C(C)C)c(O)c(O)c(C=O)c2c1O` reads 9.52 µM [inconclusive] (active).
Turning to `NCCCCCCNCCCCCCN`, the Potency result is “inactive”.
On the same count and under the same terms, then `S=C(SSSSSSC(=S)N1CCCCC1)N1CCCCC1`, with “inactive”.

Test system in the next assay: not listed separately
Kind of assay: qHTS assay to identify small molecule antagonists of the estrogen receptor alpha (ER-alpha) signaling pathway - cell viability counter screen (AID 743074).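 Further: HEK293 cells carrying ER-alpha-UAS-bla reporter stimulated with 17beta-estradiol; nearly all actives have a fitted effect of over 45% in size.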 Further: potency means the concentration at half of the fitted maximal effect. Particulars: ERalpha-bla HEK293 viability, CellTiter-Glo luminescence, 18 h; series mostly up to 69.4 µM.
As to `CC(COC(=O)c1ccccc1)OC(=O)c1ccccc1` (stereo not given), the Potency result was “inactive”.
The same measure, in the same setting: then `CNC(=S)NN`, with “inactive”; and `CCCCCCCOC(=O)c1ccc(O)cc1`, with “inactive”.
The same measure, in the same setting: then `O=C(Nc1ccc(Cl)cc1)Nc1ccc(Cl)c(C(F)(F)F)c1`, with 9.52 µM (active); and `O=C1OC(OC(=O)c2cccnc2Nc2cccc(C(F)(F)F)c2)c2ccccc21` (stereo not given), with “inactive”.
The same measure, in the same setting: the result for `CCCCCCCC/C=C\CCCCCCCC(=O)NCc1ccc(O)c(OC)c1` reads “inactive”; that for `O=Cc1ccc(F)cc1`, “inactive”.
Turning to `Nc1ncnc2c1ncn2[C@@H]1O[C@H](COP(=O)(O)O)[C@@H](O)[C@H]1O`, the Potency was 21.3 µM (active).
The same measure, in the same setting: the result for `C/C=C/C=N/NC(=O)c1ccncc1` reads “inactive”; that for `CCCCC(CC)COC(=O)c1ccc(O)cc1` (stereo not given), 54.7 µM (active).
The same measure, in the same setting: the result for `SCCCCCCCCS` reads “inactive”; that for `CCCCCCCCCCCCCOP(=O)(O)O`, “inactive”.
On the same count and under the same terms, the result for `CCCCCCCCCCCCCC[n+]1ccccc1` reads 24.5 µM (active); that for `Clc1ccccc1CN1CCc2sccc2C1`, “inactive”.
For `CC(C)(C)CC(C)(C)c1ccccc1O`, the Potency is 49.2 µM (active).
Same read-out and setting: the result for `Cc1nc(Nc2ncc(C(=O)Nc3c(C)cccc3Cl)s2)cc(N2CCN(CCO)CC2)n1` reads “inactive”; that for `O=C(O)CC(=O)O`, “inactive”.
Still for that read-out and setting: the result for `C=C(C)C(=O)OCCC[Si](Cl)(Cl)Cl` reads “inactive”; that for `CCCCCCCCCCCCCCNCCO`, “inactive”; that for `O=C1OC(=O)c2cccc3cccc1c23`, “inactive”.
The same measure, in the same setting: the result for `c1cc2c3c(c1)ccc1cccc(c13)C2` reads “inactive”.
On to `Cc1cc2c(C(C)C)c(O)c(O)c(C=O)c2c(O)c1-c1c(C)cc2c(C(C)C)c(O)c(O)c(C=O)c2c1O`, for which the Potency is 21.3 µM (active).
For `Cc1cccc(C)c1NC(=O)CN1CCN(CCCC(c2ccc(F)cc2)c2ccc(F)cc2)CC1`, the Potency entry was “inactive”.
The same measure, in the same setting: the result for `CCCCCCCCCC(=O)N(C)C` reads “inactive”; that for `C[C@H]1O[C@@H](O[C@H]2[C@@H](O)C[C@H](O[C@H]3[C@@H](O)C[C@H](O[C@H]4CC[C@@]5(C)[C@H](CC[C@@H]6[C@@H]5C[C@@H](O)[C@]5(C)[C@@H](C7=CC(=O)OC7)CC[C@]65O)C4)O[C@@H]3C)O[C@@H]2C)C[C@H](O)[C@@H]1O`, 0.0195 µM (active).
Still for that read-out and setting: then `NCCCCCCNCCCCCCN`, with “inactive”; and `Clc1ccc(C(Cn2ccnc2)OCc2c(Cl)cccc2Cl)c(Cl)c1` (stereo not given), with “inactive”.
